Experimental findings from PubChem BioAssay are described below.

The source made the active and inactive calls. The rule behind the calls is not given here.

This experiment has as its target Pantothenate synthetase (Mycobacterium tuberculosis (strain ATCC 25618 / H37Rv)) (UniProt P9WIL5). Description: Recombinant Mtb pantothenate synthetase (PanC) inhibitors, coupled enzyme, confirmatory (AID 375).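 Note: 0% = full reaction with vehicle and 100% = no enzyme background.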 The note with it: coupled enzyme assay; at 10 µM, stronger effect = higher value.

Chain of Pantothenate synthetase (Mycobacterium tuberculosis (strain ATCC 25618 / H37Rv)) (P9WIL5 whole entry, looked up): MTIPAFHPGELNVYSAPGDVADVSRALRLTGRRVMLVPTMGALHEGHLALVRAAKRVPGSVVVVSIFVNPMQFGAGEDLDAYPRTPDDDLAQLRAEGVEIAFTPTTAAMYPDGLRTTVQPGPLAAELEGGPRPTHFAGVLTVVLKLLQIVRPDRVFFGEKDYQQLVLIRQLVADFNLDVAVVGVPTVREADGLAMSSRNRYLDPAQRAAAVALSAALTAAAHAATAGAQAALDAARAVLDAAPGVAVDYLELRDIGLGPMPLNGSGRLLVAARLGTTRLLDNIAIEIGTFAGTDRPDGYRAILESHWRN

`OC(COc1ccc2ccccc2c1)CN1CCOCC1` (stereo not drawn): the inhibition is 0% (inactive).

On to `CCc1nn(CC(=O)NCCCN2CCc3ccccc3C2)c(=O)c2cc3sccc3n12`, for which the inhibition was 8% (inactive).

As to `O=c1c2ccccc2nc(SCc2cn3ccsc3n2)n1-c1ccc(F)cc1`, the inhibition was 0% (inactive).

For the compound `Cc1nc(SCC(=O)CC(=O)OC(C)C)c(C#N)c(C)c1C`, the inhibition was 0% (inactive).

Take `Cc1cccc(NC(=O)CC(C)(C)C)c1`: the inhibition was 0% (inactive).

Turning to `O=C(CSc1nnc(Cc2ccccc2)n1-c1cccc(Cl)c1)N1CCOCC1`, the inhibition was 0% (inactive).

In the case of `COc1ccccc1Cn1nnc2c(=O)[nH]c(C3CCN(C(=O)c4ccccc4Cl)CC3)nc21`, the inhibition is 0% (inactive).

Regarding `COCCNC(=S)c1ccc(OC)cc1`, the inhibition is 5% (inactive).

For `Cc1c(C(=O)OC2CCC(C)CC2)[nH]c2c1C(=O)CCC2` (stereo not drawn), the inhibition is 2% (inactive).

As to `Cc1cnc(C(=O)Nc2ccccc2-n2cccc2)cn1`, the inhibition was 3% (inactive).

`O=C(Cn1nc(C(F)(F)F)c2c1CCCC2)NCCN1CCOCC1`: the inhibition is 5% (inactive).

With `Cc1nc(C)c(C(=O)Nc2ccc(C)c(F)c2)o1`, the inhibition is 5% (inactive).

For the compound `Cc1cc(C(=O)Nc2cccc(O)c2)c(C)o1`, the inhibition is 20% (inactive).

For `O=C(Nc1cccc2ccccc12)c1cnccn1`, the inhibition is 0% (inactive).

With `O=C(c1ccco1)N1CCN(CC(=O)N(C2CCCCC2)C2CCS(=O)(=O)C2)CC1` (stereo not drawn), the inhibition is 2% (inactive).

Consider `c1cncc(-c2nnc3n2N=C(c2cccs2)CS3)c1`, for which the inhibition was 6% (inactive).

Turning to `Cc1ccc2[nH]c(=O)c(C(c3nnnn3CCc3ccccc3)N3CCOCC3)cc2c1` (stereo not drawn), the inhibition was 6% (inactive).

With `O=C(NC1CCCc2ccccc21)C1CCN(S(=O)(=O)c2cnc[nH]2)CC1` (stereo not drawn), the inhibition is 2% (inactive).

Take `O=C(O)CN(c1ccccc1)C1SC(=O)NC1=O` (stereo not drawn): the inhibition is 0% (inactive).

Turning to `O=C(Nc1ccc(N2CCCC2)cc1)c1ccc(Br)o1`, the inhibition is 0% (inactive).

`COc1cc(NC2=CC(=O)CC(C)(C)C2)cc(OC)c1`: the inhibition is 0% (inactive).

With `CC(=O)Nc1c(O)nc(SCC(=O)Nc2nnc(CC(C)C)s2)[nH]c1=O`, the inhibition was 9% (inactive).

With `O=C(Cn1cnc2c(nnn2Cc2ccc(Cl)cc2)c1=O)NCC1CCCO1` (stereo not drawn), the inhibition is 0% (inactive).

`COc1ccc(-c2nn(-c3ccccc3)cc2/C=N/n2cnnc2)cc1OC`: the inhibition was 9% (inactive).

On to `CCN(CCNC(=O)C1CCN(S(C)(=O)=O)CC1)c1ccccc1`, for which the inhibition was 6% (inactive).

Take `Cc1occc1-c1nnc(SCC(=O)N2CCc3ccccc32)o1`: the inhibition is 0% (inactive).

As for `COc1cccc(NC(=O)COC(=O)c2ccco2)c1`, the inhibition was 0% (inactive).

As to `O=C(Nc1ccc2oc(-c3ccncc3)nc2c1)c1cccs1`, the inhibition is 0% (inactive).

With `CN1C(=O)CC(C(=O)Nc2ccc(F)cc2)SC1=Nc1ccc2c(c1)OCO2` (stereo not drawn), the inhibition is 0% (inactive).

Turning to `C=C(c1ccc(O)cc1)c1ccc(O)cc1`, the inhibition is 0% (inactive).

As for `CCC(C)C(NC(=O)C1CCC(C)CC1)C(=O)NCc1cccnc1` (stereo not drawn), the inhibition was 6% (inactive).

`Cc1csc2nc(CSc3ccc(Cl)cc3)cn12`: the inhibition was 0% (inactive).

In the case of `Cn1c(=O)oc2cc(S(=O)(=O)N3CCC(C(=O)Nc4ccc(OC(F)(F)F)cc4)CC3)ccc21`, the inhibition was 0% (inactive).

As for `CC(C)=CCC(C)(C)C1OCCN1C(=O)c1ccccc1` (stereo not drawn), the inhibition is 2% (inactive).

Take `CCSCCNC(=O)c1cc(-n2cnnc2)ccc1Cl`: the inhibition was 0% (inactive).

Take `COc1ccc(Cc2nnc3n2N=C(c2cc4ccccc4o2)CS3)cc1OC`: the inhibition is 0% (inactive).

As for `O=C(N1CCOCC1)N1CCC(NC(=O)C23CC4CC(CC(C4)C2)C3)CC1`, the inhibition was 0% (inactive).

In the case of `CCOC(=O)c1ccc(NC(=O)CSC2=NC(=O)C(CC)C(=O)N2)cc1` (stereo not drawn), the inhibition was 3% (inactive).

As to `CC(=O)NC(=O)NC1CSCC1OC(C)=O` (stereo not drawn), the inhibition is 4% (inactive).

Take `COc1cccc(OC)c1C(=O)Nc1ccc(CN2CCCCC2)cc1`: the inhibition was 0% (inactive).

`CC1CC(C)CN(Cc2nc3c(c(=O)n(C)c(=O)n3C)n2Cc2ccccc2Cl)C1` (stereo not drawn): the inhibition was 0% (inactive).

Take `O=C(OCC#CCSc1nc2ccccc2s1)c1ccco1`: the inhibition is 3% (inactive).

`CCOC(=O)N1CCC(NC(=O)c2ccc3nc(N4CCOCC4)sc3c2)CC1`: the inhibition is 5% (inactive).

As to `COc1ccc(OC)c(C2CC(=O)NC(SC)=C2C#N)c1` (stereo not drawn), the inhibition is 5% (inactive).

Regarding `CCOc1cc2[nH]c(=O)n(CCCCC(=O)NCc3ccco3)c(=O)c2cc1OCC`, the inhibition was 6% (inactive).

As to `Cc1ccc(N2CCN(CCc3nc4cc(NS(C)(=O)=O)ccc4n3C)CC2)cc1`, the inhibition is 0% (inactive).

Regarding `Cc1nc(CNS(=O)(=O)c2cccc(F)c2)cs1`, the inhibition is 0% (inactive).

Take `CC(C)(C)Nc1nc(OCC(F)(F)F)nc(OCC(F)(F)F)n1`: the inhibition was 0% (inactive).

Turning to `O=C(CCC(=O)N1CCN(S(=O)(=O)c2ccccc2)CC1)c1cccs1`, the inhibition is 9% (inactive).

`O=C(c1cnn2c1NC(c1ccco1)CC2C(F)(F)F)N1CCN(c2cccc(Cl)c2)CC1` (stereo not drawn): the inhibition is 4% (inactive).

Take `Cc1onc(-c2c(Cl)cccc2Cl)c1C(N)=O`: the inhibition was 0% (inactive).

For the compound `O=C(Nc1cccnc1)Nc1ccccn1`, the inhibition is 0% (inactive).

For the compound `Cn1c(=O)[nH]c(=O)c2c1nc(N1CCNCC1)n2CCOc1ccccc1`, the inhibition was 0% (inactive).

`NC(=O)c1ccccc1NC(=O)CN1CCOCC1`: the inhibition is 6% (inactive).

As for `COCCN1CCN(c2c(C)c(C)nc3cc(-c4cccc(OC)c4)nn23)CC1`, the inhibition is 0% (inactive).

Regarding `O=C(CN1C(=O)CCS(=O)(=O)c2ccccc21)Nc1cccc(F)c1`, the inhibition is 5% (inactive).

As for `COc1ccc(N2CCN(CCNC(=O)CCS(=O)(=O)c3cccc4nsnc34)CC2)cc1`, the inhibition was 0% (inactive).

As for `CC(C)(NC(=O)N1CCCC1)c1cccc(C(C)(C)NC(=O)N2CCCC2)c1`, the inhibition is 0% (inactive).

As to `O=C(CN1CCOCC1)Nc1cccc(C(=O)Nc2cccc(C(F)(F)F)c2)c1`, the inhibition is 2% (inactive).

On to `COc1ccc(C(=O)N2CCN(c3nc4cc(C)ccc4cc3C#N)CC2)c(OC)c1`, for which the inhibition is 0% (inactive).

Turning to `CC1(C)Cc2noc(N)c2C(C)(C)N1OC(=O)c1ccccc1`, the inhibition was 0% (inactive).

Regarding `CN=C(Nc1ccc2c(c1)OCO2)SC1CC(=O)N(c2ccccc2)C1=O` (stereo not drawn), the inhibition was 0% (inactive).

For the compound `CCOc1ccccc1NC(=O)CC1Nc2cc(C)c(C)cc2NC1=O` (stereo not drawn), the inhibition is 0% (inactive).
